Results on 40 compounds are retold here after ChEMBL document CHEMBL1157539, “Thousands of chemical starting points for antimalarial lead identification” (Nature, 2010).

The first assay has as its system Plasmodium falciparum. The assay is described as follows: GSK_TCMDC: Inhibition of Plasmodium falciparum Dd2 in whole red blood cells, using parasite LDH activity as an index of growth. Test compounds present at 2uM. It counts as functional.
In general, Inhibition refers to the drop in the measured response relative to a control, in per cent. A higher Inhibition goes with a response far below the control. The compound `COc1ccc(C)c(Nc2ccnc(Nc3cccc(-c4nc5ccccc5[nH]4)c3)n2)c1.Cl` gave an Inhibition of 35%.
On the same count and under the same terms, then `O=C(Nc1ccc2c(c1)CCC2)c1cccc(N2CCN(c3ccncc3)CC2)c1.O=C(O)C(F)(F)F`, with 22%; and `Cc1cc(C2CCN(CCCCNC(=O)c3ccc(NC(=O)c4ccc(Cl)cc4)cc3)CC2)c(C)cc1OCc1nccn1C.Cl`, with 98%; and `N#Cc1ccc(NC2(C(=O)N3CCN(c4cccc(Cl)c4)CC3)CC2)c2ccccc12`, with 66%.
Same read-out and setting: under `COc1cc(C(=O)N2CCOC(CCN3CCC(Cc4ccc(F)cc4)CC3)(c3ccc(Cl)c(Cl)c3)C2)cc(OC)c1OC` (stereo not given) stands 58%.
`CN(C)c1ccc(C=Cc2nc(=O)c3ccccc3o2)cc1` came in with an Inhibition of 97%.
The same measure, in the same setting: under `Cc1ccc(Oc2c(-c3ccccc3CN3CCCC3CN(C)C)cnn(C)c2=O)cn1.O=C(O)C(F)(F)F` (stereo not given) stands 9%; under `Cc1cccc2nc(-c3cccc(-c4cccc(NC(=O)Nc5ccc(Cl)c(Cl)c5)c4)c3)[nH]c12`, 96%; under `COc1ccc(C2c3cc(OC)c(OC)cc3C(=NO)C2C)cc1OC` (stereo not given), 6%.
Still for that read-out and setting: then `CCOc1cc(C(=O)NCCc2ccc(Cl)c(Cl)c2)ccc1-c1nc2cc(Cl)ccc2[nH]1`, with 47%; and `Clc1ccc2c(NN=Cc3ccco3)ccnc2c1`, with 96%; and `CCc1cc2c(N)nc(N)nc2nc1-c1ccccc1`, with 0%.
On the same count and under the same terms, under `O=C(O)C(F)(F)F.O=c1[nH]c2ccc(Nc3nccc(NCCc4ccccc4)n3)cc2[nH]1` stands 6%; under `O=C(NCC1CCN(C/C=C/c2ccccc2)CC1)Nc1ccc(Oc2ccccc2)cc1`, 11%; under `FC(F)(F)c1cccc(N=C(S)NN=Cc2ccccn2)c1`, 99%.
Turning to `CN1CCN(c2ccnc3ccc(NC(=O)Nc4ccc5c(c4)CCCC5=O)cc23)CC1`, the Inhibition is 90%.
Same read-out and setting: under `CC(C)(C)c1ccc(CN2CCC(NC(=O)c3ccc(-c4cccc(C(F)(F)F)c4)s3)CC2)cc1.O=C(O)C(F)(F)F` stands 96%; under `Fc1ccc(Nc2ccnc3cc(-c4cccc(CN5CCCCC5)c4)ccc23)c(Cl)c1`, 58%; under `O=C(Nc1ccc(N2CCCN(Cc3cccc(F)c3)CC2)cc1)c1ccc(F)cc1.O=C(O)C(F)(F)F`, 95%.
Same read-out and setting: under `CCNc1cc(C(=O)N[C@@H](Cc2ccccc2)[C@H](O)CNCc2cccc(OC)c2)c(OC)c(N2CCCCS2(=O)=O)c1` stands 96%; under `COc1ccc(NC(=O)c2ccc(-c3nc(-c4ccccc4)cs3)cc2)cc1N1CCN(C)CC1.O=C(O)C(=O)O`, 13%.
Same read-out and setting: under `CC(C)(C)COc1ccc2c(N)n[nH]c2c1.Cl` stands 8%.
`COc1cc2nc(NCCCOC(C)C)n3nc(-c4ccccc4)nc3c2cc1OC` had an Inhibition of 97%.
The same measure, in the same setting: under `Cc1onc(-c2ccccc2)c1-c1nc(NCc2ccccc2Cl)no1` stands 92%; under `CCCC1(NC[C@@H](O)[C@H](Cc2ccccc2)NC(=O)c2cc(NCC)cc(N3CCCCS3(=O)=O)c2)CC1.Cl`, 98%; under `O=C(/C=C/c1ccc(Cl)c(Cl)c1)NCCCCCN1CCC(NC(=O)Nc2ccc([N+](=O)[O-])cc2)CC1`, 2%.
On the same count and under the same terms, under `COc1ccc2nccc([C@@H](O)CN3CCC(NCc4cc5ccccc5[nH]4)CC3)c2c1.CS(=O)(=O)O` stands 41%; under `CCCCc1ccc(C(=O)Nc2ccc3nc(N4CCN(C)CC4)cc(C)c3c2)cc1`, 21%; under `Oc1c(C(Nc2ccccn2)c2ccc(Cl)cc2Cl)ccc2cccnc12` (stereo not given), 60%.
Still for that read-out and setting: then `Cl.O=C(Nc1ccc(NC2=NCCN2)cc1)c1ccc(C(=O)Nc2ccc(NC3=NCCN3)cc2)cc1`, with 86%; and `CN(C)Cc1ccc(-c2ccc3c(Nc4ccc(Cl)cc4F)ccnc3c2)o1`, with 99%.
Compound `Cc1c(NCCCNCc2cc(Cl)cc(Cl)c2Cl)[nH]c2ccccc2c1=O.Cl` gave an Inhibition of 86%.
On the same count and under the same terms, under `CN1CCN(CCCN(Cc2csc(-c3ccc(CNCc4ccccc4)cc3)n2)S(=O)(=O)c2cccc3cccnc23)CC1.O=C(O)C(F)(F)F` stands 32%; under `Cc1cccc2nc(-c3ccc(-c4cccc(CNCCCN5CCCC5=O)c4)cc3)[nH]c12.O=C(O)C(F)(F)F`, 3%; under `COc1ccc(CCCN2C(=O)C(c3ccccc3)(c3ccccc3)N=C2N)cc1.O=C(O)C(F)(F)F`, 76%.
The same measure, in the same setting: then `CCn1cc2c3c(cc(C(=O)N[C@@H](Cc4ccccc4)[C@H](O)CNC4CCOCC4)cc31)N(C)S(=O)(=O)CC2`, with 98%; and `O=C1Nc2ccc3ncccc3c2/C1=C/Nc1ccc(Cn2ccnc2)cc1`, with 85%.
Same read-out and setting: then `COC(=O)c1ccc2nc(-c3cc(OC)c(O)c(C(=O)NC4CCN(Cc5ccccc5)CC4)c3)[nH]c2c1`, with 0%.
`Cc1ccc(C(=O)Nc2ccc(Nc3ccnc4cc(-c5ccccn5)ccc34)cc2O)cc1.Cl` gave an Inhibition of 100%.
Still for that read-out and setting: under `O=C(Nc1cccc(CN2CCCN(Cc3ccc(O)cc3)CC2)c1)c1cc2ccccc2o1.O=C(O)C(F)(F)F` stands 62%.

The subject of the next assay is HepG2. In words: GSK_TCMDC: Percent inhibition of human HepG2 cell line. Test compounds present at 10uM. The format is functional.
Consider `COc1ccc(C)c(Nc2ccnc(Nc3cccc(-c4nc5ccccc5[nH]4)c3)n2)c1.Cl`, for which the Inhibition was 27%.
Same read-out and setting: under `O=C(Nc1ccc2c(c1)CCC2)c1cccc(N2CCN(c3ccncc3)CC2)c1.O=C(O)C(F)(F)F` stands 35%.
In the case of `Cc1cc(C2CCN(CCCCNC(=O)c3ccc(NC(=O)c4ccc(Cl)cc4)cc3)CC2)c(C)cc1OCc1nccn1C.Cl`, the Inhibition came out at 18%.
Still for that read-out and setting: under `N#Cc1ccc(NC2(C(=O)N3CCN(c4cccc(Cl)c4)CC3)CC2)c2ccccc12` stands 0%; under `COc1cc(C(=O)N2CCOC(CCN3CCC(Cc4ccc(F)cc4)CC3)(c3ccc(Cl)c(Cl)c3)C2)cc(OC)c1OC` (stereo not given), 44%.
Still for that read-out and setting: then `CN(C)c1ccc(C=Cc2nc(=O)c3ccccc3o2)cc1`, with 6%; and `Cc1ccc(Oc2c(-c3ccccc3CN3CCCC3CN(C)C)cnn(C)c2=O)cn1.O=C(O)C(F)(F)F` (stereo not given), with 0%.
For the compound `Cc1cccc2nc(-c3cccc(-c4cccc(NC(=O)Nc5ccc(Cl)c(Cl)c5)c4)c3)[nH]c12`, the Inhibition came to 24%.
Same read-out and setting: then `COc1ccc(C2c3cc(OC)c(OC)cc3C(=NO)C2C)cc1OC` (stereo not given), with 20%.
Still for that read-out and setting: under `CCOc1cc(C(=O)NCCc2ccc(Cl)c(Cl)c2)ccc1-c1nc2cc(Cl)ccc2[nH]1` stands 9%; under `Clc1ccc2c(NN=Cc3ccco3)ccnc2c1`, 3%; under `CCc1cc2c(N)nc(N)nc2nc1-c1ccccc1`, 18%.
`O=C(O)C(F)(F)F.O=c1[nH]c2ccc(Nc3nccc(NCCc4ccccc4)n3)cc2[nH]1` yielded an Inhibition of 0%.
On the same count and under the same terms, under `O=C(NCC1CCN(C/C=C/c2ccccc2)CC1)Nc1ccc(Oc2ccccc2)cc1` stands 40%.
On the same count and under the same terms, then `FC(F)(F)c1cccc(N=C(S)NN=Cc2ccccn2)c1`, with 29%; and `CN1CCN(c2ccnc3ccc(NC(=O)Nc4ccc5c(c4)CCCC5=O)cc23)CC1`, with 8%; and `CC(C)(C)c1ccc(CN2CCC(NC(=O)c3ccc(-c4cccc(C(F)(F)F)c4)s3)CC2)cc1.O=C(O)C(F)(F)F`, with 97%.
As to `Fc1ccc(Nc2ccnc3cc(-c4cccc(CN5CCCCC5)c4)ccc23)c(Cl)c1`, the Inhibition is reported as 3%.
On the same count and under the same terms, then `O=C(Nc1ccc(N2CCCN(Cc3cccc(F)c3)CC2)cc1)c1ccc(F)cc1.O=C(O)C(F)(F)F`, with 0%.
The compound `CCNc1cc(C(=O)N[C@@H](Cc2ccccc2)[C@H](O)CNCc2cccc(OC)c2)c(OC)c(N2CCCCS2(=O)=O)c1` displayed an Inhibition of 11%.
The same measure, in the same setting: then `COc1ccc(NC(=O)c2ccc(-c3nc(-c4ccccc4)cs3)cc2)cc1N1CCN(C)CC1.O=C(O)C(=O)O`, with 17%; and `CC(C)(C)COc1ccc2c(N)n[nH]c2c1.Cl`, with 31%.
In the case of `COc1cc2nc(NCCCOC(C)C)n3nc(-c4ccccc4)nc3c2cc1OC`, the Inhibition is on record as 0%.
On the same count and under the same terms, under `Cc1onc(-c2ccccc2)c1-c1nc(NCc2ccccc2Cl)no1` stands 2%; under `CCCC1(NC[C@@H](O)[C@H](Cc2ccccc2)NC(=O)c2cc(NCC)cc(N3CCCCS3(=O)=O)c2)CC1.Cl`, 1%.
Compound `O=C(/C=C/c1ccc(Cl)c(Cl)c1)NCCCCCN1CCC(NC(=O)Nc2ccc([N+](=O)[O-])cc2)CC1` returned an Inhibition of 20%.
Still for that read-out and setting: then `COc1ccc2nccc([C@@H](O)CN3CCC(NCc4cc5ccccc5[nH]4)CC3)c2c1.CS(=O)(=O)O`, with 75%.
Same read-out and setting: then `CCCCc1ccc(C(=O)Nc2ccc3nc(N4CCN(C)CC4)cc(C)c3c2)cc1`, with 44%; and `Oc1c(C(Nc2ccccn2)c2ccc(Cl)cc2Cl)ccc2cccnc12` (stereo not given), with 42%; and `Cl.O=C(Nc1ccc(NC2=NCCN2)cc1)c1ccc(C(=O)Nc2ccc(NC3=NCCN3)cc2)cc1`, with 15%.
`CN(C)Cc1ccc(-c2ccc3c(Nc4ccc(Cl)cc4F)ccnc3c2)o1` displayed an Inhibition of 13%.
Same read-out and setting: under `Cc1c(NCCCNCc2cc(Cl)cc(Cl)c2Cl)[nH]c2ccccc2c1=O.Cl` stands 35%; under `CN1CCN(CCCN(Cc2csc(-c3ccc(CNCc4ccccc4)cc3)n2)S(=O)(=O)c2cccc3cccnc23)CC1.O=C(O)C(F)(F)F`, 5%.
Still for that read-out and setting: under `Cc1cccc2nc(-c3ccc(-c4cccc(CNCCCN5CCCC5=O)c4)cc3)[nH]c12.O=C(O)C(F)(F)F` stands 6%; under `COc1ccc(CCCN2C(=O)C(c3ccccc3)(c3ccccc3)N=C2N)cc1.O=C(O)C(F)(F)F`, 21%; under `CCn1cc2c3c(cc(C(=O)N[C@@H](Cc4ccccc4)[C@H](O)CNC4CCOCC4)cc31)N(C)S(=O)(=O)CC2`, 0%.
Compound `O=C1Nc2ccc3ncccc3c2/C1=C/Nc1ccc(Cn2ccnc2)cc1` registered an Inhibition of 33%.
On the same count and under the same terms, then `COC(=O)c1ccc2nc(-c3cc(OC)c(O)c(C(=O)NC4CCN(Cc5ccccc5)CC4)c3)[nH]c2c1`, with 8%; and `Cc1ccc(C(=O)Nc2ccc(Nc3ccnc4cc(-c5ccccn5)ccc34)cc2O)cc1.Cl`, with 100%; and `O=C(Nc1cccc(CN2CCCN(Cc3ccc(O)cc3)CC2)c1)c1cc2ccccc2o1.O=C(O)C(F)(F)F`, with 10%.
